# According to PubChem BioAssay (NCI):
# The panel holds about 83,000 compounds, 20% with a hit somewhere; the sample as a whole holds those more often.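 Step 1: grow cells in 96-well plates. Step 2: add test compound at a single concentration. Step 3: incubate 48 h. Step 4: record percent growth.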 Unmarked numbers belong to inactive results. The source made the active and inactive calls. How the source made its calls: active means growth percent below 10; inactive means the rest.
# Tested on: HL-60(TB) leukemia
# Experiment: NCI-60 one-dose screen, 48 h (100 = growth as untreated, 0 = no growth, -100 = all killed)
# Conditions: 10 µM unless noted
row,Structure (SMILES),growth
1,CCCCNC(=O)Oc1ccc(/C(=C(/CC)Cc2ccccc2)c2ccc(OCCCN(C)C)cc2)cc1,78%
2,Cn1cc(C(=O)c2nc(-c3c[nH]c4ccc(Br)cc34)no2)c2cc(Br)ccc21,82.9%
3,CN(C)c1ccc(/C=N\Nc2cc(=O)[nH]c3ccc(Cl)cc23)cc1,98.2%
4,c1ccc(Cc2ccccc2)cc1,112%
5,C#Cc1cccc(NC(=O)c2ccccc2NC(=O)C=C)c1,97.7% [8.25 µM]
6,CC(=O)N1c2ccccc2NC2=C(C(=O)NC2(C)C)C1c1ccco1 (stereo not given),65.1%
7,N[C@@H](CCCCNCC(=O)O)C(=O)O,106%
8,O=C(Nc1ccc2ccccc2c1)c1cc2ccccc2cc1O,79.7%
9,COc1nc2c(c(=O)n1C)CN(c1ccccc1)C(=O)CN2C,93% [100 µM]
10,Cc1cc(N2CCCCC2)cc(C)c1-c1csc(NC(=O)c2ccncc2)n1,21.8%
11,COc1cc(Nc2ncccc2C(=O)Nc2nc3ccc(F)cc3s2)cc(OC)c1OC,136%
12,CNC(=O)c1cc(Oc2ccc3nc(Nc4ccc(Cl)c(C(F)(F)F)c4)ccc3c2)ccn1,62.6%
13,NCCn1cc(-c2nc(-c3c[nH]c4ncccc34)cs2)c2cc(Br)ccc21,51.1%
14,O=C(O)COc1ccc([N+](=O)[O-])cc1Cl,108%
15,COc1ccc(F)cc1/C=C/C(=O)/C=C(/C=C/c1cc(F)ccc1OC)OB(F)F,-8.82% (active)
16,COc1ccc(/C=N\N2CCOCC2)cc1OC1CCCC1,104%
17,COc1ccc(-c2cnc(-c3ccc(Cl)cc3)[nH]2)cc1OC,91.2%
18,O=[N+]([O-])c1ccc(-c2cn3nc(-c4c[nH]c5ccccc45)sc3n2)cc1,95.3%
19,COc1cc(-c2nn(-c3cccc(NC(=O)CCN4CCN(c5ccccc5)CC4)c3)cc2-c2ccncc2)ccc1Cl,13%
20,c1ccc(-c2n(Cc3ccc4ccccc4n3)c3ccccc3[n+]2Cc2ccc3ccccc3n2)cc1,-54% (active)

row,Structure (SMILES),growth
1,CC(=O)OCc1cc(-c2nc3ccccc3[nH]c2=O)nn1-c1ccc(Cl)cc1,84.5%
2,O=C1C2=C(Nc3cc(Cl)ccc3N2)OC1c1c[nH]c2ccc(COc3ccccc3)cc12 (stereo not given),81.6%
3,N=C(N)SCc1c2ccccc2c(CSC(=N)N)c2ccccc12,20.8%
4,O=C(CCl)Oc1ccc([N+](=O)[O-])cc1,107%
5,O=C1/C(=C/c2ccccc2)CN(C(=O)c2cccnc2)C/C1=C\c1ccccc1,-8.8% (active)
6,CCCCCCOc1ccc(C(=N)N(CCCC)CCCC)c2ccccc12,-49.6% (active)
7,COc1cc(Cn2cc3c(c2)-c2onc(CO)c2CC3)cc(OC)c1OC,77.5%
8,C[n+]1cc2cc3c(cc2c2ccccc21)OCO3,87.5%
9,CCCCCCCCCCSC(=N)N (tested in a mixture with another compound),62.8%
10,Cc1cc(-c2ccc(N(C)C)cc2)c2sc(=O)[nH]c2n1,14.3%
11,CN1C(=O)N(C)C2C1NN=c1s/c(=C\C=C\c3ccccc3)c(=O)n12 (stereo not given),17.1%
12,C#CCNC(=S)N/N=C(\C)c1ccccn1,-18.6% (active)
13,CC(C)C(=O)OCCOc1ccc(C(C)(C)C)cc1,107%
14,CCCCc1ccc(C(O)(CCN2CC3CCC(CC3)C2)c2ccccc2)cc1 (stereo not given),84.5%
15,CCN1C(=O)N(CC)C2C1NN=c1s/c(=C3\C(=O)N(C4CCCC4)c4ccccc43)c(=O)n12 (stereo not given),-44.5% (active)
16,CCOC(=O)c1c(C)oc2ncnc(Nc3ccc(NC(=O)Nc4ccc(CC)cc4)cc3)c12,103%
17,O=C(NC1CCCC1)c1ccc(N2CCC(NCc3cccc(C(F)(F)F)c3)CC2)cc1,66.5%
18,O=C1Nc2ccccc2/C1=N/c1nc(-c2ccc(Cl)cc2)cs1,7.82% (active)
19,COc1cc(NCc2ccc3nc(N)nc(N)c3c2C)cc(OC)c1OC (tested in a mixture with another compound),25.7%
20,Cc1cc(OCCO)cc(C)c1Cl,100%
